Laboratory results: article PMC5540273 (PLoS ONE, 2017)

Experiments:
Details in all cases: concentration: 1 μM, replicates: in singlicate; n = 1
TNNI3K = system: TNNI3K
TRKA = system: T1, TRKA
T1 construct: gene NTRK1

TRKB = system: TRKB
TRKC = system: T2, TRKC
T2 construct: gene NTRK3

TRPM6 = system: TRPM6
TSSK1B = system: TSSK1B
TSSK3 = system: TSSK3
TTK = system: TTK
TXK = system: TXK
[1] = system: TYK2(JH1domain-catalytic)
[2] = system: TYK2(JH2domain-pseudokinase)
TYRO3 = system: TYRO3
ULK1 = system: ULK1
ULK2 = system: ULK2
ULK3 = system: ULK3
VEGFR2 = system: T3, VEGFR2
T3 construct: gene KDR

VPS34 = system: T4, VPS34
T4 construct: gene PIK3C3

VRK2 = system: VRK2
WEE1 = system: WEE1
WEE2 = system: WEE2
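Also: KINOMEscan kinase panel screen.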

| Compound | %Inh (TNNI3K) [%] | %Inh (TRKA) [%] | %Inh (TRKB) [%] | %Inh (TRKC) [%] | %Inh (TRPM6) [%] | %Inh (TSSK1B) [%] | %Inh (TSSK3) [%] | %Inh (TTK) [%] | %Inh (TXK) [%] | %Inh [1] [%] | %Inh [2] [%] | %Inh (TYRO3) [%] | %Inh (ULK1) [%] | %Inh (ULK2) [%] | %Inh (ULK3) [%] | %Inh (VEGFR2) [%] | %Inh (VPS34) [%] | %Inh (VRK2) [%] | %Inh (WEE1) [%] | %Inh (WEE2) [%] |
| --- | --- | --- | --- | --- | --- | --- | --- | --- | --- | --- | --- | --- | --- | --- | --- | --- | --- | --- | --- | --- |
| Cc1ccc(NC(=O)c2ccnc(N3CCCCC3)c2)cc1-c1ccc(C(=O)NCC2CC2)cc1 [GW775610] | 13 | 58 | 14 | 0 | 0 | 0 | 23 | 0 | 0 | 19 | 0 | 0 | 0 | 0 | 0 | 0 | 0 | 100 | 0 | 37 |
| CN(C)CCOc1ccc(-c2cc(-c3ccc(Cl)c(O)c3)c(-c3ccncc3)[nH]2)cc1.Cl.Cl [SB-684387] | 60 | 9 | 21 | 36 | 36 | 0 | 15 | 0 | 56 | 8 | 18 | 6 | 6 | 8 | 14 | 21 | 16 | 45 | 7 | 0 |
| COc1ccc(C2=C(Nc3cccc(O)c3)C(=O)NC2=O)cc1 [SB-390766] | 27 | 0 | 41 | 51 | 30 | 8 | 12 | 0 | 8 | 25 | 46 | 0 | 26 | 0 | 25 | 0 | 0 | 0 | 90 | 6 |
| Cn1cc(-c2cnc(N)c3c(-c4ccc5c(c4)CCN5C(=O)Cc4ccccc4)csc23)cn1 [GSK2593074] | 0 | 79 | 80 | 66 | 15 | 0 | 0 | 7 | 9 | 0 | 0 | 63 | 0 | 0 | 0 | 65 | 0 | 0 | 3 | 5 |
| COc1cccc2c(-c3ccncc3)c(-c3ccc(F)cc3)nn12 [GW468513] | 6 | 17 | 11 | 0 | 9 | 49 | 21 | 0 | 6 | 25 | 67 | 0 | 3 | 0 | 0 | 0 | 10 | 12 | 4 | 0 |
| Cc1cccc(Nc2nc(N[C@H]3CCCC[C@H]3N)ncc2C(N)=O)c1.Cl [GSK986310] | 31 | 99 | 55 | 22 | 0 | 64 | 33 | 36 | 0 | 70 | 19 | 21 | 72 | 80 | 43 | 0 | 56 | 0 | 41 | 8 |
| O=C(Nc1c(F)cccc1F)c1cc(C(=O)c2ccccc2F)c[nH]1 [GSK1326180] | 0 | 27 | 0 | 12 | 0 | 0 | 24 | 6 | 0 | 0 | 0 | 0 | 15 | 0 | 2 | 0 | 5 | 0 | 2 | 6 |
| NCCC(NC(=O)c1cc(Br)c(-c2ccnc3[nH]ccc23)s1)c1ccccc1.O=C(O)C(F)(F)F.O=C(O)C(F)(F)F (stereo not drawn) [GSK1307810] | 2 | 91.4 | 59 | 47 | 0 | 0 | 20 | 25 | 0 | 83 | 7 | 0 | 30 | 8 | 16 | 55 | 25 | 23 | 4 | 0 |
| CC(C)c1nc(-c2cccc(NS(=O)(=O)c3c(F)cccc3F)c2)c(-c2ccnc(Nc3ccc(N4CCOCC4)nc3)n2)s1.Cl [GSK1723980] | 52 | 61 | 0 | 14 | 27 | 0 | 19 | 61 | 92.7 | 45 | 60 | 72 | 22 | 13 | 93.5 | 91 | 0 | 0 | 18 | 0 |
| Nc1ncc(-c2cn[nH]c2)c2scc(-c3ccc4c(c3)CCN4C(=O)Cc3ccccc3)c12 [GSK2593067] | 0 | 96.8 | 63 | 70 | 16 | 3 | 20 | 1 | 30 | 10 | 16 | 6 | 9 | 0 | 9 | 53 | 33 | 0 | 0 | 12 |
| Cc1ccc(NC(=O)c2cccc(N3CCCCC3)c2)cc1-c1ccc(C(=O)NCC2CC2)cc1 [GSK1917008] | 28 | 0 | 0 | 0 | 23 | 28 | 10 | 11 | 7 | 16 | 0 | 0 | 37 | 13 | 18 | 6 | 0 | 0 | 0 | 18 |
| O=C(O)C(F)(F)F.O=c1[nH]ccc2nc(N[C@@H]3CCNC3)nc(Nc3ccc4c(c3)S(=O)(=O)CC4)c12 [GSK2181306] | 11 | 100 | 92.8 | 84 | 38 | 69 | 96.5 | 85 | 26 | 90.8 | 57 | 2 | 99.9 | 99.5 | 98.6 | 36 | 88 | 89 | 18 | 0 |
| CC(=O)Nc1cn2nc(Oc3cccc(NC(=O)c4cccc(C(F)(F)F)c4)c3)ccc2n1 | 97 | 0 | 0 | 0 | 0 | 8 | 0 | 29 | 61 | 0 | 0 | 33 | 0 | 0 | 0 | 99.4 | 24 | 8 | 21 | 0 |
| Cc1cc(-c2c(-c3ccc(F)cc3)ncn2CCCN2CCOCC2)nc(N)n1 [SB-222517] | 0 | 0 | 0 | 0 | 15 | 0 | 0 | 48 | 14 | 0 | 16 | 0 | 20 | 30 | 18 | 5 | 29 | 0 | 47 | 1 |
| CCn1c(-c2nonc2N)nc2c(-c3ccccc3)ncc(OCCCN)c21.O=C(O)C(F)(F)F.O=C(O)C(F)(F)F [GSK260205] | 16 | 0 | 23 | 26 | 19 | 11 | 24 | 0 | 0 | 88 | 95.2 | 0 | 9 | 0 | 4 | 21 | 0 | 28 | 2 | 8 |
